ASM inhibitor – Inhibitors of Secretory Acid Sphingomyelinase (S-ASM): qHTS. actives 0.006% (n = 340,000). Sphingomyelin phosphodiesterase (Homo sapiens), P17405. placental ASM, HMU-PC fluorogenic substrate, 60 min. AID 504937, 2011. Potency, µM (top dose mostly 57.5 µM), hits mostly inhibitors
Target sequence (P17405 47-631 limits assumed): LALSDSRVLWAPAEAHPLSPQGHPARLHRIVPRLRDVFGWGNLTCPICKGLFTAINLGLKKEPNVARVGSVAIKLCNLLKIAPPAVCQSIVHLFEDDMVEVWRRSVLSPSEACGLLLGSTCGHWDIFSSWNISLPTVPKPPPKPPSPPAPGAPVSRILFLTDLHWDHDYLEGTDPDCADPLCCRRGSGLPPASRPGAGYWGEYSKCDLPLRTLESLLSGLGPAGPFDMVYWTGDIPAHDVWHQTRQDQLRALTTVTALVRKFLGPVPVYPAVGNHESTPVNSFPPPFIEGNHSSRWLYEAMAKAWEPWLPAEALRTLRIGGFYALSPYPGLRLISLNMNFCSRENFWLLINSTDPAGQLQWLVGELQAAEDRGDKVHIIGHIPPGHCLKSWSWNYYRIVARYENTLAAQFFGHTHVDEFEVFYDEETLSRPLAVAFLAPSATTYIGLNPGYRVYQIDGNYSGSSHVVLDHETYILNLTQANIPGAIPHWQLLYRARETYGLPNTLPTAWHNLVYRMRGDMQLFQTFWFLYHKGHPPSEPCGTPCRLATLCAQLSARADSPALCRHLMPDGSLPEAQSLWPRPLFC
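Human placenta-derived ASM preincubated with compound 10 min at room temperature, then reacted with 9 uM (final) fluorogenic HMU-PC substrate for 60 min at 37 C. Stop solution raises pH to 10; fluorescence read at Ex 386/Em 447 nm.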
DT40 TDP1 CPT – qHTS for Inhibitors of human tyrosyl-DNA phosphodiesterase 1 (TDP1): qHTS in cells in presence of CPT | chicken DT40 Tdp1-/-;hTDP1 cells + 20 nM CPT, ATP luminescence, 48 h | Potency, µM (titrated, usually from 46.2 µM), hits mostly inhibitors | actives 12% (n = 420,000) | AID 686979, 2013; further: nearly all actives have a fitted effect of over 55% in size
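Cell growth measured by CellTiter-Glo luminescence after a minimum 48 h, 37 C compound exposure with 20 nM CPT in Tdp1-knockout DT40 cells stably expressing hTDP1, seeded 400/well; qHTS titration format.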
IL-1B inflam inh – qHTS for Inhibitors of Inflammasome Signaling: IL-1-beta AlphaLISA Primary Screen; activity change, % at 57.5 µM; actives 4.7% (n = 360,000); THP-1 LPS/ATP IL-1B secretion, AlphaLISA, 16 h; hits give low values; in the data active means activity change below about -50%; inconclusive means mostly about -30% to -49%
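THP-1 cells pretreated 1 hr with compounds (up to 57.5 uM final), then stimulated with LPS (250 ng/mL final) plus ATP (1.25 mM final); secreted IL-1B measured by AlphaLISA after 16 hr, decreased signal indicating inhibition.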
TGFb SMAD3 inh – qHTS for Inhibitors of TGF-b | actives 1.2% (n = 410,000) | AID 588855, 2011 | HepG2 CAGA-GFP TGF-b/SMAD3 reporter, GFP fluorescence, 18 h; TGF-beta stimulated, 500 pg/mL final | Potency, µM (doses to about 46.1 µM), usual class: inhibitors; further: nearly all actives have a fitted effect of over 65% in size
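Read-out: total well GFP (ex488/em500-530) summed from mean per-cell fluorescence. Cells: HEPG2 CAGA-GFP, 1% FBS DMEM, 18 h at 37 degrees C with 500 pg/mL final TGF-beta. Unstimulated wells served as the full-inhibition control; stimulated DMSO wells = 0%.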
HepG2 viability – qHTS for Inhibitors of TGF-b: Cytotox Counterscreen; AID 588856, 2011; Potency, µM (top dose mostly 46.1 µM), actives largely listed as cytotoxic; HepG2 CAGA-GFP viability, ATP luminescence, 18 h; actives 0.76% (n = 410,000)
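HepG2 CAGA-GFP cells (1000/well, DMEM with 1% FBS) received compound, then TGF-beta at 500 pg/mL final, and were incubated 18 hours at 37 degrees C. Viability was read by CellTiter-Glo luminescence. Media-only wells were set as complete cell-killing and DMSO as no toxicity.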
TDP1 cell noCPT – qHTS for Inhibitors of human tyrosyl-DNA phosphodiesterase 1 (TDP1): qHTS in cells in absence of CPT; DT40 Tdp1-/- hTDP1 cells, no CPT, ATP luminescence, 48 h; actives 15% (n = 420,000); Potency, µM (top dose mostly 46.2 µM), usual class: inhibitors; further: nearly all actives have a fitted effect of over 55% in size
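A cellular qHTS used chicken DT40 cells lacking endogenous Tdp1 but carrying stably transfected human TDP1. Compounds were applied without camptothecin, and cell growth kinetics were judged by ATP-dependent luminescence after ≥48 hr.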
Hits are given with their value; 0 = inactive; ? = inconclusive; - = not tested or not shown. Most compounds without a hit are left out; they make up all but 19% or so of the library. Unless noted, the call rests on the fitted dose curve; in most records, active means well fitted curve in the direction sought with a large enough effect; inconclusive means small, poorly fitted or top-dose-only effect, or another doubt; inactive means no such curve, though single readings can be large; an effect the other way counts as inactive or inconclusive.

SMILES	ASM inhibitor	DT40 TDP1 CPT	IL-1B inflam inh	TGFb SMAD3 inh	HepG2 viability	TDP1 cell noCPT
Cc1ccc(N(Cc2cccs2)C(=O)c2ccccc2[N+](=O)[O-])cc1	-	14.6µM	-	?	0	9.2µM
CC1=Nc2cc(C(=O)NC3CCCC3)ccc2Sc2ccc(C)cc21	-	1.2µM	-	?	0	0.92µM
COC(=O)[C@H]1C2CC3c4[nH]c5ccccc5c4CCN3CC2CC[C@@H]1O (some centres not stated)	-	0	-	-	-	0
CN(C(=O)c1coc(=O)c2ccccc12)c1ccccc1Cl	0	?	0	0	0	?
CN(Cc1ccccc1)c1ccc(-c2nc(-c3ccco3)no2)cc1[N+](=O)[O-]	-	?	-	?	0	?
Fc1ccccc1NC(=S)NCCc1cccc(Cl)c1	0	8.2µM	-88.2	0	0	7.31µM
CCN(CC)C(=O)c1sc2c(c1C)c(=O)n(CCc1ccccc1)c(=O)n2Cc1cc(C)ccc1C	-	0	-	0	0	0
COc1cc(O)c(C(CCN2CCCCC2)c2cc(OC)c(OC)c(OC)c2)c(OC)c1 (configuration not stated)	0	?	0	0	0	0
COc1ccc(CCN2CC(C(=O)NCc3cnn(C(C)C)c3)CCC2=O)cc1 (configuration not stated)	0	0	0	0	0	0
CC(C)c1ccc(NC(=S)Nc2cccc3ccccc23)cc1	0	18µM	0	0	0	16µM
O=C(/C=C/c1ccccc1)NC(NC(=S)Nc1ccc(C(=O)O)cc1)C(Cl)(Cl)Cl (configuration not stated)	0	0	0	0	0	0
CC(C)N1CSC(=S)N(Cc2ccccc2)C1	0	4.1µM	-99	0	0	4.1µM
COc1ccc(CNC(=O)CCC2N=C3c4ccccc4N=C(SCC(=O)NCC4CCCO4)N3C2=O)cc1 (configuration not stated)	0	0	0	?	0	0
O=C1C=CC(=O)N1c1ccccc1N1C(=O)C=CC1=O	0	0.92µM	-97.8	?	0	0.581µM
CCc1ccccc1Nc1nc2ccccc2c2nncn12	-	?	-	0	0	?
CC(CNC(=O)COC(=O)c1ccco1)c1ccccc1 (configuration not stated)	0	0	0	0	0	0
CCN(CC)C(=O)C1=C(C)N(CCCOC)C(=O)C(CC(=O)NC(c2ccccc2)c2ccccc2)C1 (configuration not stated)	-	5.8µM	0	0	0	7.31µM
COc1cc(C(C[N+](=O)[O-])c2c(C)cc3ccccn23)ccc1O (configuration not stated)	0	8.2µM	-97.3	0	0	13µM
COc1ccc(S(=O)(=O)N(CC(=O)N2CCN(c3ccccc3)CC2)c2ccccc2)cc1	0	0	0	0	0	?
COc1cccc(Cn2c(=O)cc(C)c3c(C)nn(-c4ccc(C)cc4)c32)c1	-	21µM	-	0	0	18µM
CN(C)CC/C=C1/c2cc(F)ccc2Sc2ccc(Cl)cc21	0	?	-51	?	0	18µM
COC(=O)c1[nH]c2ccccc2c1NC(=O)c1c(F)cccc1F	0	0	0	0	0	0
CN1c2ccsc2C(O)=C(C(=O)Nc2ccccc2)S1(=O)=O	0	?	0	0	0	?
COc1ccc2c(c1)Cc1sc(NC(=O)c3ccccc3C)nc1-2	-	0	-	-	0	?
NC(N)=N/N=C/c1ccc(OCc2ccc(Cl)cc2)cc1	0	21µM	-94	?	10µM	?
SMILES	ASM inhibitor	DT40 TDP1 CPT	IL-1B inflam inh	TGFb SMAD3 inh	HepG2 viability	TDP1 cell noCPT
O=C(Cc1ccc(NC(=O)N2CCCCc3ccccc32)cc1)NCc1ccccc1Br	-	?	-	0	0	23µM
Cn1c(SCC(=O)Nc2ccc(Cl)cc2F)nnc1-c1ccco1	0	0	0	0	0	0
COc1cc(C)ccc1S(=O)(=O)NC(=O)C1(C)CCN1C(=O)Cc1ccc(C(C)(C)C)cc1 (configuration not stated)	-	0	0	0	0	0
CC1(C)OC2C(CO)OC(n3cnc4c(=S)nc[nH]c43)C2O1 (configuration not stated)	0	0	0	0	0	0
Cc1cc(F)ccc1S(=O)(=O)NCC(c1ccco1)S(=O)(=O)c1cccs1 (configuration not stated)	-	?	-	?	0	?
COc1ncc2nc(-c3ccc(F)cc3)c(=O)n(Cc3ccc(F)cc3)c2n1	-	0	-	-	-	0
COc1cc(C(=O)Nc2nnc(S(=O)(=O)N(C)c3ccccc3)s2)cc(OC)c1OC	-	?	-	0	0	?
CCc1ccc(-c2c(C)sc(NC(C)=O)c2C(N)=O)cc1	0	?	?	0	0	23µM
CC1CCc2sc(C(=O)NNC(=O)c3ccncc3)cc2C1 (configuration not stated)	-	0	0	0	0	0
CCOC(=O)c1sc(-c2ccc(Cl)cc2)nc1O	0	0	0	0	0	0
C1=Nc2c(Nc3ccccc3)ncnc2Oc2ccccc21	0	9.2µM	0	0	0	10.3µM
CCOc1ccc(NC(=O)CSc2oc(-c3ccco3)nc2S(=O)(=O)c2ccc(Cl)cc2)cc1	-	20.6µM	-	0	0	?
CCOc1ncccc1C(=O)N1CCN(S(=O)(=O)c2ccc3ccccc3c2)CC1	0	23µM	0	?	0	?
Cc1ccc(C)c(NC(=S)N/N=C2\CCc3ccccc32)c1	0	?	0	?	0	21µM
Cc1ccc(-c2cc(C(=O)N3N=C(C(F)F)CC3(O)C(F)F)c3ccccc3n2)cc1C (configuration not stated)	0	18µM	-71	?	20µM	?
CCCCCCSc1ccc(-c2nc3ccc(Cl)cn3c2NC2CCCCC2)cc1	0	26µM	0	?	0	?
COc1ccc(NC(=O)c2oc3ccccc3c2C)cn1	0	?	0	0	0	0
COc1ccc([C@H]2C[C@@H](O)[C@H](n3cc(C4CC4)nn3)CN2C(=O)c2cccs2)cc1	-	0	0	0	0	?
O=S(=O)(c1ccc(-c2n[nH]c(=S)o2)cc1)N1CCCCC1	0	0	0	0	0	0
COc1ccc(C(=O)c2sc(Nc3cccc(OC)c3)c(C(=O)Nc3cccc(C)c3C)c2N)cc1	0	18.4µM	0	?	0	10.3µM
COc1ccccc1NC(=O)CN1CCN(CC(=O)Nc2ccc(F)c(F)c2)CC1	-	?	-	6.31µM	0	?
COC(=O)c1cnn(-c2ccccc2)c1C(OC)OC	0	0	0	0	0	0
